Assay [1] can be described thus: ATG_CRE_CIS: Attagene CIS-FACTORIAL HepG2 Assay for human cAMP Responsive Element (CRE) binding protein 3 (AID 2282926). The note with it: HepG2 CRE cis-reporter, Attagene multiplexed mRNA; actives raise or lower the signal. A digest of the protocol: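 Endogenous transcription factor activity read via CRE-regulated reporter transcripts in transfected HepG2 cells. After 24 h exposure, RNA was reverse-transcribed, amplified, fluorescently labelled and sized by capillary electrophoresis; gain or loss fitted against DMSO.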

In assay [2] the target is CCAAT/enhancer-binding protein beta (Homo sapiens) (UniProt P17676). As to the kind of experiment: ATG_C_EBP_CIS: Attagene CIS-FACTORIAL HepG2 Assay for human CCAAT/Enhancer Binding Protein (C/EBP) beta (AID 2282927). The following applies: HepG2 Attagene cis-factorial transcription factor reporter; actives raise or lower the signal. A digest of the protocol: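 Endogenous transcription factor activity in human liver HepG2 cells is inferred from induction of a CEBPB-linked reporter mRNA. Exposure lasts 24 h; activity is fitted in both directions relative to DMSO.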

Assay [3] can be described thus: ATG_CMV_CIS: Attagene CIS-FACTORIAL HepG2 Assay for human CMV (Internal Marker) (AID 2282928).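 Also: endpoint acts as a background internal control marker rather than a target.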 The following applies: HepG2 CMV promoter reporter, transcription factor profiling; actives raise or lower the signal. The method, boiled down:
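Readout: fluorescent reporter cDNA fragments separated by capillary electrophoresis after RT-PCR and HpaI cut. Cells: HepG2 carrying transfected cis-promoter reporter constructs, dosed 24 h. Endpoint serves as background internal-marker control, fit bidirectionally versus DMSO.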

Assay [4] can be described thus: ATG_AP_1_CIS: Attagene CIS-FACTORIAL HepG2 Assay for human Activator Protein 1 (AP-1) (AID 2282931). The following applies: HepG2 Attagene cis-factorial AP-1 reporter mRNA; actives raise or lower the signal. The method, boiled down: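 Reporter transcripts were measured 24 h after dosing by RT-PCR and capillary electrophoresis of fluorescent fragments. Cells: HepG2 carrying transfected cis-regulated reporter constructs reading endogenous factor activity. Gain or loss fitted against DMSO.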

Assay [5] is described as follows: ATG_AP_2_CIS: Attagene CIS-FACTORIAL HepG2 Assay for human Activator Protein 2 (AP-2) (AID 2282932). The following applies: HepG2 AP-2 cis-reporter, Attagene transcription factor profiling; actives raise or lower the signal. The method, boiled down:
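Transiently transfected HepG2 cells are exposed to chemical for 24 h. Reporter transcripts are then measured as fluorescence following RT-PCR and capillary separation, and gain- or loss-of-signal is fitted relative to DMSO.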

Assay [6] can be described thus: ATG_BRE_CIS: Attagene CIS-FACTORIAL HepG2 Assay for human Bone Morphogenetic Protein (BMP) Response Element (BRE) (AID 2282933). The note with it: HepG2 BMP response element reporter, Attagene transcription factor profiling; actives raise or lower the signal. A digest of the protocol: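 Endogenous transcription factor activity read in transiently transfected HepG2 cells after 24 h chemical exposure. Bidirectional curve fitting against DMSO; readout is reporter transcript level by RT-PCR with capillary electrophoresis of labelled products.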

Assay [7] has as its target Transcription factor E2F1 (Homo sapiens) (UniProt Q01094). As to the kind of experiment: ATG_E2F_CIS: Attagene CIS-FACTORIAL HepG2 Assay for human E2F Transcription Factor 1 (AID 2282935). The note with it: HepG2 Attagene cis-reporter, E2F reporter RNA transcripts; actives raise or lower the signal. A digest of the protocol:
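Fluorescent RT-PCR products, digested with HpaI for 2 h at 37 C, are separated by capillary electrophoresis. Source RNA comes from transfected HepG2 cultures treated for 24 h.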

The nature of assay [8]: ATG_E_Box_CIS: Attagene CIS-FACTORIAL HepG2 Assay for human Enhancer Box (E-box) (AID 2282936). The following applies: HepG2 E-box cis-reporter transcription, actives raise or lower the signal. A digest of the protocol:
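Fluorescent reporter fragments separated by capillary electrophoresis gave the signal; mRNA came from HepG2 cells transfected with cis-element reporters and treated 24 h. Curves fitted bidirectionally relative to DMSO controls.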

Assay [9] is described as follows: ATG_M_61_CIS: Attagene CIS-FACTORIAL HepG2 Assay for M61 Transcription Factor (Internal Marker) (AID 2282937). The note with it: HepG2 Attagene CIS-FACTORIAL M61 internal marker reporter; actives raise or lower the signal. The method, boiled down:
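Readout: fluorescent reporter mRNA fragments resolved by capillary electrophoresis after RT-PCR. Transiently transfected human HepG2 cells carried MRTU constructs reporting endogenous TF activity; 24 h chemical exposure; gain or loss of signal fitted relative to DMSO.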

Assay [10] is described as follows: ATG_EGR_CIS: Attagene CIS-FACTORIAL HepG2 Assay for human Early Growth Response 1 (EGR1) (AID 2282938). The following applies: HepG2 Attagene CIS-FACTORIAL EGR reporter mRNA; actives raise or lower the signal. The method, boiled down: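 Read-out: fluorescent reporter-mRNA fragments resolved by capillary electrophoresis after RT-PCR, 24 h post-dose in transiently transfected HepG2. Endogenous transcription-factor activity reported via cis-element-regulated reporter units; gain or loss fitted relative to DMSO.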

Assay [11] in a line: ATG_M_19_CIS: Attagene CIS-FACTORIAL HepG2 Assay for M19 Transcription Factor (Internal Marker) (AID 2282939). The following applies: HepG2 Attagene CIS-FACTORIAL M19 internal marker reporter; actives raise or lower the signal. A digest of the protocol: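 Internal marker readout, fitted in both directions against DMSO, from HepG2 cells carrying transfected cis-element reporter constructs; RT-PCR and capillary electrophoresis of reporter mRNA after 24 h exposure.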

A short description of assay [12]: ATG_GATA_CIS: Attagene CIS-FACTORIAL HepG2 Assay for human GATA Binding Protein (AID 2282944). The note with it: HepG2 GATA cis-element reporter, Attagene multiplex mRNA; actives raise or lower the signal. The method, boiled down:
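Reporter transcripts from a GATA cis-regulated unit, among multiplexed reporters in transfected HepG2 cells, were measured by RT-PCR with capillary electrophoresis after 24 h dosing. Induction or loss scored relative to DMSO.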

The nature of assay [13]: ATG_GLI_CIS: Attagene CIS-FACTORIAL HepG2 Assay for human Zinc Finger Protein GLI1 (AID 2282945). The following applies: HepG2, Attagene cis-factorial reporter mRNA, GLI element; actives raise or lower the signal. A digest of the protocol: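 Bidirectional curve fits relative to DMSO, using reporter mRNA levels from RT-PCR plus capillary electrophoresis. Cells were HepG2 transiently carrying cis-regulated reporter constructs, harvested 24 h after dosing.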

Assay [14] can be described thus: ATG_ISRE_CIS: Attagene CIS-FACTORIAL HepG2 Assay for human Interferon Regulatory Factor 1 (IRF1) binding to an Interferon-Stimulated Response Element (ISRE) (AID 2282948). The following applies: HepG2 ISRE cis-reporter (Attagene), mRNA transcription readout; actives raise or lower the signal. A digest of the protocol:
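Read-out: fluorescent RT-PCR products resolved by capillary electrophoresis, reporting endogenous transcription factor activity via ISRE-driven reporter mRNA in transfected HepG2 cells dosed for 24 h; gain or loss fitted relative to DMSO.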

Assay [15] can be described thus: ATG_M_32_CIS: Attagene CIS-FACTORIAL HepG2 Assay for M32 Transcription Factor (Internal Marker) (AID 2282949).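 Also: background control marker of the multiplexed CIS panel rather than a real target.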 The following applies: HepG2 Attagene cis-factorial M32 reporter, mRNA; actives raise or lower the signal. A digest of the protocol:
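Transient MRTU transfection of HepG2; 24 h compound treatment; TriZol RNA, oligo(dT) RT, reporter PCR, 6-FAM primer extension, HpaI cut, CE. Gain/loss of signal vs DMSO.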

Assay [16] can be described thus: ATG_MRE_CIS: Attagene CIS-FACTORIAL HepG2 Assay for human Metal Responsive Element (MRE) (AID 2282954). The note with it: HepG2 MRE cis-reporter transcription, Attagene multiplex; actives raise or lower the signal. The method, boiled down:
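Multiplexed cis-reporter assay in human HepG2 liver cells, 24 h incubation with test chemical. Reporter transcripts measured by RT-PCR and capillary electrophoresis; values from bidirectional curve fitting versus DMSO.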

Assay [17] deals with Paired box protein Pax-6 (Homo sapiens) (UniProt P26367). In words: ATG_Pax6_CIS: Attagene CIS-FACTORIAL HepG2 Assay for human Paired Box 6 (PAX6) (AID 2282956). The note with it: HepG2 CIS-FACTORIAL PAX6 reporter transcription, RNA readout; actives raise or lower the signal. A digest of the protocol: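 Readout: reporter transcript fluorescence after RT-PCR and capillary electrophoresis. Cells: HepG2, transiently transfected with cis-regulated MRTUs. Exposure 24 h. Gain or loss of signal fitted bidirectionally relative to DMSO.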

Assay [18] can be described thus: ATG_PXRE_CIS: Attagene CIS-FACTORIAL HepG2 Assay for human Pregnane X Receptor Element (PXRE) (AID 2282957). The following applies: HepG2 Attagene CIS-FACTORIAL PXRE reporter, mRNA; actives raise or lower the signal. A digest of the protocol: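 Reporter transcripts under endogenous PXR-responsive cis-regulation quantified from total RNA of transfected HepG2 cells 24 h post-dosing, via RT-PCR with fluorescent primer extension and capillary electrophoresis. Gain or loss of signal fitted against DMSO baseline.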

Assay [19] addresses Transcription factor Sp1 (Homo sapiens) (UniProt P08047). In words: ATG_Sp1_CIS: Attagene CIS-FACTORIAL HepG2 Assay for human Specificity Protein 1 (Sp1) (AID 2282961). The following applies: HepG2 Sp1 cis-reporter transcription, actives raise or lower the signal. The method, boiled down:
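Read-out: fluorescence of 6-FAM-labeled, HpaI-digested RT-PCR products separated by capillary electrophoresis. HepG2 cells carried transfected cis-element reporter units and were exposed to chemicals for 24 h; gain or loss of signal fitted relative to DMSO.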

For assay [20], the target named is Signal transducer and activator of transcription 3 (Homo sapiens) (UniProt P40763). As to the kind of experiment: ATG_STAT3_CIS: Attagene CIS-FACTORIAL HepG2 Assay for human Signal Transducer and Activator of Transcription 3 (STAT3) (AID 2282963). The note with it: HepG2, Attagene cis-factorial STAT3 reporter transcription; actives raise or lower the signal. A digest of the protocol:
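Cis-factorial format: endogenous transcription factors in HepG2 drive transfected reporter units. After 24 h treatment, reporter RNA was reverse-transcribed, amplified, FAM-labelled and HpaI-digested before CE analysis; activity scored in both directions against DMSO.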

Each structure is given as a SMILES string. Calls of active or inactive are those of the source. The calls were made as follows: active = hit-call score of the fitted dose curve at least 0.9, where 1 is the maximum; inactive = score below 0.9.

Transcription factor E2F1 (Homo sapiens), sequence (Q01094 whole entry, looked up): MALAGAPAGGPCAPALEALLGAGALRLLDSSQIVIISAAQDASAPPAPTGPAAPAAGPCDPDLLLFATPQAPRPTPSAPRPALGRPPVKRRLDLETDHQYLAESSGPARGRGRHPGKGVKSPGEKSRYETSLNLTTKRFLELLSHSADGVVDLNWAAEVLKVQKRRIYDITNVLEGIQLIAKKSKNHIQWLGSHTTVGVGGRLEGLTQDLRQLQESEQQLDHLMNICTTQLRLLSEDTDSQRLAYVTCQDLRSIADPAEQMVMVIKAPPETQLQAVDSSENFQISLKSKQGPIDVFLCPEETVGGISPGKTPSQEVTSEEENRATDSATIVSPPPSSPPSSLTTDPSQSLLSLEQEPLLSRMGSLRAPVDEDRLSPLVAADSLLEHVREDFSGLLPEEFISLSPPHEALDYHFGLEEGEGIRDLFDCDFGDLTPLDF
CCAAT/enhancer-binding protein beta (Homo sapiens), sequence (P17676 whole entry, looked up): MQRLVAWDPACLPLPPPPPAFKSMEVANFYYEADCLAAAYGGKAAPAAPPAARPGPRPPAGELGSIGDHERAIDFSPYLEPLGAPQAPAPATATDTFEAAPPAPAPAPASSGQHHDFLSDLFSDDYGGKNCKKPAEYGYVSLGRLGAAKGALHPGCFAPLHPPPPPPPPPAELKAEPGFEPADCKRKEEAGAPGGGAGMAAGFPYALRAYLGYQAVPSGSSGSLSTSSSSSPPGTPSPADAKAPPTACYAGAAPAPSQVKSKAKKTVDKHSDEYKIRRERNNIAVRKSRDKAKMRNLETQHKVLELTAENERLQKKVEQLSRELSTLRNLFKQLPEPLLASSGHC
Transcription factor Sp1 (Homo sapiens), sequence (P08047 whole entry, looked up): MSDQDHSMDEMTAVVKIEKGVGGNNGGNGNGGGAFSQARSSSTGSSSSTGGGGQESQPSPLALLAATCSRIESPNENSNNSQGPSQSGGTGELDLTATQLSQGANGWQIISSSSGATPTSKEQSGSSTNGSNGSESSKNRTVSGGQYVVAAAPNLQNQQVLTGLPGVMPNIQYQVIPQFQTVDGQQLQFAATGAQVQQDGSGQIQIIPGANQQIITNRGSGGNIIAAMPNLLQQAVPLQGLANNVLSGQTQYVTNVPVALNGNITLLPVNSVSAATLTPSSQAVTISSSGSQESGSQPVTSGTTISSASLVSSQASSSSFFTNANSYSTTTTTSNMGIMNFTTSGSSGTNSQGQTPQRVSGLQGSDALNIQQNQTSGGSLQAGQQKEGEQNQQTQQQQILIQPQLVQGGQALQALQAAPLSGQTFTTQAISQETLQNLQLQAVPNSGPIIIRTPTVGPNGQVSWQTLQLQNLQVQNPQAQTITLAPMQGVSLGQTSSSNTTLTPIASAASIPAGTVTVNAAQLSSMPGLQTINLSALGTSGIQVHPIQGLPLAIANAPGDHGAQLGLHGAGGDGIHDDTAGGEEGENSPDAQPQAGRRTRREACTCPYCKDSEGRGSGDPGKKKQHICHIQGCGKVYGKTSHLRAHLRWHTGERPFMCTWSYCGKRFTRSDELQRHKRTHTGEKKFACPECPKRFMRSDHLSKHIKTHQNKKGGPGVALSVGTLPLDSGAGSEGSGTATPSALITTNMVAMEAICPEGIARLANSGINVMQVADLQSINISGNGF
Paired box protein Pax-6 (Homo sapiens), sequence (P26367 whole entry, looked up): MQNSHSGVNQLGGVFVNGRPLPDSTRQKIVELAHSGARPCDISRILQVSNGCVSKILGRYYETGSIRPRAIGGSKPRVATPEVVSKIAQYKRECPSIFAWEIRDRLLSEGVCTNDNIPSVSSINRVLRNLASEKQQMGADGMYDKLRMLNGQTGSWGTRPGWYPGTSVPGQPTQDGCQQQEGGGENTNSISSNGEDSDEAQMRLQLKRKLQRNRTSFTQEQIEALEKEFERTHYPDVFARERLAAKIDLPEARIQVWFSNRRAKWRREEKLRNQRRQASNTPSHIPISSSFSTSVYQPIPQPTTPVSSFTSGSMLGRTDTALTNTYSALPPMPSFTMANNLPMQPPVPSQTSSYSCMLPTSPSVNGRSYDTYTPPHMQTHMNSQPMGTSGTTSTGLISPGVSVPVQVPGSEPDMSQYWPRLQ
Signal transducer and activator of transcription 3 (Homo sapiens), sequence (P40763 whole entry, looked up): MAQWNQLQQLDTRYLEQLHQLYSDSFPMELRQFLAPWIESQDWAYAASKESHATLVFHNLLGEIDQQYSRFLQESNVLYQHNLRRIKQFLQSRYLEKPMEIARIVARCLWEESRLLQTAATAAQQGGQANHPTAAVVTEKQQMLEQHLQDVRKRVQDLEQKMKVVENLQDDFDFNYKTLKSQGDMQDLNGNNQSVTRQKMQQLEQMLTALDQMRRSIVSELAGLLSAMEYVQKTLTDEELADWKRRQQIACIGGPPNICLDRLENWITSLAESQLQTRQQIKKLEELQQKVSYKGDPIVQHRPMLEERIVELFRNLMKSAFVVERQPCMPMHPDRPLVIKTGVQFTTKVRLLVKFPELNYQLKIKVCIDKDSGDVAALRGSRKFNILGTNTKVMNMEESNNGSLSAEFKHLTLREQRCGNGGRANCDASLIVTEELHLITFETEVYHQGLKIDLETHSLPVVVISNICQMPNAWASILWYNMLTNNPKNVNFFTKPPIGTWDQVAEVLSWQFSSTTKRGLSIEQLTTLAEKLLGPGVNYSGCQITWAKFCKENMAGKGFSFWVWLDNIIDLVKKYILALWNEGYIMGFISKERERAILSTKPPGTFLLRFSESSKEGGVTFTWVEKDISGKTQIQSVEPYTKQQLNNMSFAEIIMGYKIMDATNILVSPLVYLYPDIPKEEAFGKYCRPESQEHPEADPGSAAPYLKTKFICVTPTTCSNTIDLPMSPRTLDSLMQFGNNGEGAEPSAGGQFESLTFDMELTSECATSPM

For `Cc1cccnc1`, the call in assay [1], in [3], in assay [5], in assay [7], in assay [8] and in [9] was inactive. Further, the outcome in assay [10], in [11], in assay [12], in assay [13], in assay [15] and in [16] was inactive. Moreover, the outcome in [17], in [18], in assay [19] and in [20] was inactive. Besides, the AC50 is 100 µM (active) in assay [2], 58 µM (active) in assay [4], 167 µM (active) in [6] and 164 µM (active) in [14].
For the compound `O=C1CCCCCCCCCCCCCC1`, the call in [1], in assay [2], in [3], in [5], in assay [6] and in assay [7] was inactive. Besides, the result in assay [8], in assay [9], in assay [10], in assay [11], in [12] and in assay [13] was inactive. Moreover, the call in [14], in [15], in [16], in [17] and in assay [20] was inactive. For the same compound, the AC50 is 44.6 µM (active) in [4], 9.14 µM (active) in [18] and 47.6 µM (active) in assay [19].
As to `C1=CCC=C1`, the outcome in assay [1], in assay [2], in assay [3], in assay [4], in [5] and in [6] was inactive. Moreover, the compound was classed as inactive in [7], in assay [8], in assay [9], in [10], in assay [11] and in assay [12]. Also, the compound was classed as inactive in assay [13], in [14], in assay [15], in assay [16], in [17] and in assay [18]. Moreover, the compound was classed as inactive in [19] and in assay [20].
With `Cc1cc(C)c(S(=O)(=O)O)cc1N=Nc1cc(S(=O)(=O)O)c2ccccc2c1O`, the compound was called inactive in assay [1], in [2], in [3], in assay [4], in [5] and in [6]. For the same compound, the result in [7], in assay [8], in assay [9], in [10], in assay [11] and in assay [12] was inactive. Further, the call in assay [13], in assay [14], in [15], in [16], in [17] and in assay [18] was inactive. The call in [19] and in assay [20] was inactive.

Broadly, the AC50 is the concentration at which the activity in the assay is half-maximal.

For the origin of these results see PubChem BioAssay (EPA / NIEHS).
